# Reference: PubChem BioAssay AID709 (SRMLSC, 2007)
# In all, about 65,000 compounds went through this assay and about 3,600 (5.5%) were called active. The entries come from a sample that favours actives as a whole. A number with no mark means an inactive call.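 How the source made its calls: active means at 10 µM, mean starting fluorescence two-fold or more over control wells; inactive means the rest.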
# Experiment: intrinsic fluorescence of library compounds, ex339/em460 – biochemical, MLSMR library, data from DPM-DC assay, artefact control, profiling panel (AID 709);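 further: signal is the first read of a kinetic run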
# Details: compound autofluorescence, ex339/em460 nm, NADH buffer; at 10 µM; hits give high values; 1 = no-compound wells, NADH background
row,Structure (SMILES),fluorescence fold increase
1,CCOc1ccc(Cn2nnc(C(=O)Nc3ccc(OC)cc3OC)c2N)cc1,1.25
2,Cc1ccc(C2c3c(oc4ccc(C)cc4c3=O)C(=O)N2CCCN2CCOCC2)cc1 (stereo not given),1.09
3,c1ccc(CSc2nnc(-c3ccco3)n2Cc2ccccc2)cc1,1.15
4,O=C(CSc1nc2c(cnn2-c2ccc(F)cc2)c(=O)[nH]1)N1CCCCCC1,1.11
5,Cc1cc(C)n(-c2nc(SCC(=O)N3CCCC3)c3c4c(sc3n2)CCCC4)n1,1.3
6,CCOc1ccc2cc(C#N)c(SCC(=O)OC)nc2c1,1.95
7,CC1CCc2c(sc(NC(=O)c3ccc(Cn4cc(Br)cn4)o3)c2C(N)=O)C1 (stereo not given),3.78 (active)
8,CN1CCN(Cc2nc3c(c(=O)n(C)c(=O)n3C)n2Cc2cccc3ccccc23)CC1,1.12
9,CCCC(=O)Nc1cc(OCC)c(NC(=O)NC2CCCCC2)cc1OCC,1.11
10,O=c1oc2c(CN3CCCCC3)c(O)ccc2c2c1CCCCC2,2.34 (active)
11,CC(=O)Oc1cc2c(C(=O)NCCN3CCOCC3)c(C)oc2c2ccccc12,1.19
12,CC12CCC(C(=O)N(CCC#N)CCC#N)(CC1=O)C2(C)C (stereo not given),1.07
13,O=C(NCc1cn2ccsc2n1)Nc1ccc(Cl)cc1,1.11
14,Fc1ccc2[nH]c3c(N4CCN(Cc5ccc6c(c5)OCO6)CC4)ncnc3c2c1,1.38
15,Cc1cccc(N=C2NC(=O)CS2)c1C,1.01
16,C=CCc1cccc2cc(C(=O)N3CCN(C(=O)OCC)CC3)c(=O)oc12,1.17
17,CC(C)C1N=C2c3ccccc3N=C(SCC(=O)c3ccc(O)c(O)c3)N2C1=O (stereo not given),1.21
18,CCOC(=O)C1CCN(C(=O)C2CCN(S(=O)(=O)N3CCCC3)CC2)CC1,1.03
19,CCC(=O)Oc1cccc(C(=O)Nc2ccc(-c3nnc(-c4ccco4)o3)cc2)c1,1.53
20,Cn1nnnc1SCc1cc(=O)[nH]c2ccccc12,1.06
21,CCOC(=O)c1[nH]c2ccc(OC)cc2c1NC(=O)CCN1CCN(Cc2ccccc2)CC1,2.37 (active)
22,CC(C)(C)n1nc2c(c1NC(=O)c1ccc(S(=O)(=O)N3CCCC3)cc1)CS(=O)C2 (stereo not given),1.02
23,CCOCC(=O)Nc1sc2c(c1C(=O)OCC)CCCC2,1.11
24,COc1cc(OC)c(NC(=O)c2ccc(Br)o2)cc1Cl,1.09
25,O=C(NCCc1ccc2c(c1)OCCO2)c1cc2ccccc2o1,1.11

row,Structure (SMILES),fluorescence fold increase
1,CCc1ccc(CCC(=O)Nc2ccc(S(N)(=O)=O)cc2)o1,1.08
2,COc1ccc2nc(N3CCCC(O)C3)c(C#N)cc2c1 (stereo not given),2.58 (active)
3,CCCC(=O)Nc1cccc(-c2cn3ccsc3n2)c1,1.09
4,COC(=O)c1c(-c2ccc(C)cc2)csc1N,1.09
5,CC(C)CC(=O)N=C1SC2CS(=O)(=O)CC2N1CCc1ccccc1 (stereo not given),1.1
6,CCN(CC)S(=O)(=O)c1ccc2[nH]cc(C(=O)NCCc3ccccc3)c(=O)c2c1,1.58
7,Cc1cccc2cc(C#N)c(N3CCCC3)nc12,1.58
8,COC(=O)Cc1c(C)c2ccc(OCC(=O)NCc3ccc4c(c3)OCO4)cc2oc1=O,2.07 (active)
9,COc1cc2ccccc2cc1C(=O)Nc1ccc(S(=O)(=O)Nc2cc(C)on2)cc1,1.32
10,CC(C)Cn1c(N)c(C(=O)NCc2cccs2)c2nc3ccccc3nc21,3.03 (active)
11,CC(=O)NC(Cc1ccc(F)cc1)C(=O)O (stereo not given),1.02
12,CCN(CC(=O)NC(C)C)C(=O)CCNC(=O)c1ccc(Cl)cc1,1.13
13,COc1ccc2oc(=O)c(C(=O)O)cc2c1,3.98 (active)
14,CC(=O)NC1=NC(=O)CS1,1.08
15,COc1ccc2[nH]c(=O)c(CN(Cc3nnnn3CCc3ccccc3)CC3CCCO3)cc2c1 (stereo not given),2.03 (active)
16,CN1CCCc2cc(C#N)c(=O)[nH]c21,2.4 (active)
17,CN1CCN(CCCNC(=O)c2cc3c(=O)oc4ccccc4c3s2)CC1,1.53
18,CCOc1cc(-c2nc3cc(C)ccn3c2NCC2CCCO2)ccc1O (stereo not given),3.63 (active)
19,COc1ccccc1C1/C(=C(/O)c2ccc(OC(C)C)cc2)C(=O)C(=O)N1c1cc(C)on1 (stereo not given),1.06
20,O=C1c2ccccc2-c2ncnc3c(N4CCOCC4)cc(N4CCOCC4)c1c23,1.04
21,CCOc1nc(-c2ccc(OC)cc2)ccc1-c1noc(-c2cc(OC)c(OC)c(OC)c2)n1,3.92 (active)
22,CCCS(=O)(=O)N1CCC(C(=O)NCCc2ccc(OC)c(OC)c2)CC1,1.09
23,c1ccc(-n2ncc3c2ncn2c(CSc4nc5ccccc5s4)nnc32)cc1,1.81
24,c1ccc(-n2ncc(-c3nn[nH]n3)n2)cc1,1.08
25,O=C(Nc1ccccc1N1CCN(C(=O)c2ccccc2)CC1)c1ccc2c(c1)OCO2,1.1

row,Structure (SMILES),fluorescence fold increase
1,Cc1ccc2c(c1)c1ncn(CCC3=CCCCC3)c(=O)c1n2C,2.08 (active)
2,CCOc1ccc2nc(NC(=O)CSc3nc4c(c(=O)n(C)c(=O)n4C)n3CC)sc2c1,1.12
3,CN1C(=O)c2ccc(NC(=O)C3CCCCC3)cc2C1=O,4.96 (active)
4,CC1(C)C(=O)Nc2ccccc2N1C(=O)COC(=O)Cn1cnc2ccccc2c1=O,1.03
5,O=P(c1ccc2c(c1)OCCO2)(N1CCOCC1)N1CCOCC1,1.13
6,C=CCn1c(C(C)NC(=O)CC)nc2ccccc21 (stereo not given),1.1
7,CCOC(=O)c1cnc2sccn2c1=O,3.33 (active)
8,CCOC(=O)N1CCN(C(=O)c2n[nH]c(=O)c3ccccc23)CC1,1.04
9,Cc1cc(C)c2c(n1)nn1c(N3CCOCC3)cc(C)nc21,2.97 (active)
10,O=C(COc1ccccc1)NCCc1nc2ccccc2[nH]1,1.13
11,COc1ccc(N2CCN(C(c3cc4ccc(C)cc4[nH]c3=O)c3nnnn3C3CCCC3)CC2)cc1 (stereo not given),1.25
12,COc1ccc(C(C(O)C(=O)c2c[nH]c3ccccc23)N2CCN(c3ccccc3)CC2)cc1 (stereo not given),1.15
13,CCOC(=O)CCc1c(C)c(C#N)c2[nH]c3ccccc3n2c1=O,2.29 (active)
14,O=C(NCCCN1CCCCCC1)C1CC(=O)N(C2CCCC2)C1 (stereo not given),1.16
15,COc1cc(CO)c(C2(CO)CCCC2)cc1OC,1.08
16,CCCCCCn1c(CN2CCCCC2)nc2c1c(=O)n(C)c(=O)n2C,1.13
17,CCOC(=O)CSc1nnc(-c2ccco2)n1C,1.04
18,COc1cccc(NC(=O)CN(C)S(=O)(=O)c2ccc(C)cc2)c1,1.1
19,CCOCCN(C=O)c1cccc(OC)c1,1.15
20,CCC(CC)c1nnc(NS(=O)(=O)Cc2ccccc2)s1,1.09
21,Cc1ccc(C(=O)NCCNS(=O)(=O)c2ccccc2)cc1,1.02
22,COCCn1nnnc1CN1CCC(NC(=O)Nc2cccc(OC)c2)CC1,1.05
23,CCOC(=O)CSc1nnc(NC(=O)c2cccc(S(=O)(=O)N3CCCCC3)c2)s1,1
24,Cc1cc(NCc2ccco2)n2c(nc3ccccc32)c1C#N,2.23 (active)
25,CCC1(C)N(O)C(C)(C)C(c2ccc(OC)cc2)=[N+]1[O-] (stereo not given),1.08

row,Structure (SMILES),fluorescence fold increase
1,CCc1nnc(NC(=O)CSc2nnc(COc3ccc(C#N)cc3)n2-c2ccccc2)s1,1.27
2,CC(C)C(=O)N1CCN(c2nc(-c3ccccc3)c3c(c2C#N)CC(C)(C)OC3)CC1,2.34 (active)
3,NC(=O)COc1ccc2c3c(c(=O)oc2c1)CCCCC3,3.71 (active)
4,CCCCOc1ccc(Cl)cc1CSc1nncn1N,1.07
5,O=C(Nc1ccncc1)c1cc2ccccc2o1,1.02
6,OC1CN=C2Sc3ccccc3N2C1 (stereo not given),1.06
7,Cc1cccc(Cn2c(SCCO)nc3c2c(=O)n(C)c(=O)n3C)c1,0.95
8,CCCCOCCCNC(=O)c1ccccc1OCC,1
9,O=C(COc1ccc2oc3c(c2c1)CCCC3)Nc1ccccn1,1.06
10,O=C(Cn1cnc2c(nnn2-c2ccccc2)c1=O)N1CCC(Cc2ccccc2)CC1,1.07
11,Cc1nonc1NC(=O)c1ccccc1Br,1.01
12,CC(=O)c1sc2nc(SCC(=O)N3CCCCC3)[nH]c(=O)c2c1C,2.68 (active)
13,CCCCC(=O)Nc1ccc2c(c1)C(=O)NC2=O,2.11 (active)
14,COc1ccc(CCNS(=O)(=O)c2ccc(F)cc2)cc1OC,1.09
15,CCn1c(=O)cc(SCC(=O)NCc2ccc3c(c2)OCO3)c2ccccc21,1.2
16,O=c1[nH]nc(Cc2ccccn2)c2ccccc12,1.07
17,O=C(CSc1nc(-c2ccco2)cc(C(F)(F)F)n1)N1CCc2ccccc2C1,1.1
18,O=C(C1CCC(C(=O)N2CCCC2)CC1)N1CCCC1 (stereo not given),1.02
19,CCOc1ccc(-c2nnc3ccc(SC)nn23)cc1,1.17
20,NC(=O)C1CCN(C2OC(=O)c3ccccc32)CC1 (stereo not given),1.08
21,CC1(C)CC(=O)C(C2=NC(C)(C)Cc3ccccc32)=C(O)C1,1.05
22,CCOC(=O)N1CCN(S(=O)(=O)c2cc3c(cc2C)NC(=O)CO3)CC1,1.11
23,COC(=O)c1ccc(OC(=O)c2nn(C)cc2Cl)c(OC)c1,1.11
24,COc1ccccc1-n1c(CNC(=O)c2ccccc2)nnc1SCC(=O)Nc1nnc(C)s1,1.12
25,O=c1c2ccccc2oc2nc(C3CCCCC3)n(Cc3ccco3)c(=O)c12,1.14
